PubChem BioAssay (NCATS)
Inconclusive results are not listed. Activity calls are given as the source filed them. Unless noted, the call rests on the fitted dose curve; in most records, active means well fitted curve in the direction sought with a large enough effect; inconclusive means small, poorly fitted or top-dose-only effect, or another doubt; inactive means no such curve, though single readings can be large; an effect the other way counts as inactive or inconclusive.

Legend:
[1] = Stat Signaling Pathway (AID 446; active means well fitted curve in either direction with a large enough effect, not every such curve was filed as active;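 further: ME-180 cervical cancer cells given 40 pM IL-6 alongside compound; SIE-controlled beta-lactamase reporter measured as 460/530 nm FRET emission ratio; on the % scale 0 is the no-effect control and ±100 the full control effect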)
Outline: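 FRET read-out (405 nm excitation, 460/530 nm emission) of a beta-lactamase reporter under a STAT-inducible element in ME-180 cervical carcinoma cells. Cells with compound receive 40 pM IL-6 for 5 h. Values are normalised to AC90 stimulation and AC90 JAK-inhibitor controls.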

[2] = biological target: Glucocorticoid receptor (Homo sapiens) (UniProt P04150); experiment: GR-GFP Redistribution (AID 450;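 active means compounds whose dose series gives a full or clear partial fitted curve of increased nuclear translocation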; further: potency means the concentration at half of the fitted maximal effect); conditions: U2OS GR-GFP nuclear translocation, laser cytometry, 2 h
Glucocorticoid receptor (Homo sapiens), sequence (P04150 whole entry, looked up, the tested form may be a part): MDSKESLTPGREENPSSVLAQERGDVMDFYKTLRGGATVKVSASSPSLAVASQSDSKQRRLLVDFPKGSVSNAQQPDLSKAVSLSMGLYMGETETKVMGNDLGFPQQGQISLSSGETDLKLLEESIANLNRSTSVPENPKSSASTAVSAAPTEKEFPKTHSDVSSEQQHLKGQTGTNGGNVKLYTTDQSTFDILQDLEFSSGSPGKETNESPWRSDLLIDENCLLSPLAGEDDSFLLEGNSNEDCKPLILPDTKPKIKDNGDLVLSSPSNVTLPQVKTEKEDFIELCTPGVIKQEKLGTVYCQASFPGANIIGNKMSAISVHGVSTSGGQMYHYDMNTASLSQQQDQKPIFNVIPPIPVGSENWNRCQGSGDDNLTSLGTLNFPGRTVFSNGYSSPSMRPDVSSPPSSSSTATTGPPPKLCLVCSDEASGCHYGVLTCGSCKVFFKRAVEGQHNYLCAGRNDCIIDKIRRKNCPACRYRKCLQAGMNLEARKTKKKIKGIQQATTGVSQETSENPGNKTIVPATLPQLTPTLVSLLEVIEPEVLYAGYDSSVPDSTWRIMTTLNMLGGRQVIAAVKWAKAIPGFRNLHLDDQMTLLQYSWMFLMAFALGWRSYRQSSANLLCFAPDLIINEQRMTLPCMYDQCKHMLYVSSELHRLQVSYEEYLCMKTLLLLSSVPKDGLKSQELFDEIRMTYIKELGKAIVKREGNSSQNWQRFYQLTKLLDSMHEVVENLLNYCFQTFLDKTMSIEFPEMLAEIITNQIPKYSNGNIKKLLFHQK

[3] = biological target: Mitogen-activated protein kinase 10 (Mus musculus) (UniProt Q61831); experiment: JNK3 AlphaScreen Assay (AID 530; active means well fitted curve in either direction with a large enough effect, not every such curve was filed as active;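 further: kinase came from lysate of stimulated human HepG2 cells; signal reports phosphorylation of biotinylated GST-cJun 1-79 at Ser73 with 10 µM ATP; on the % scale 0 is the no-effect control and ±100 the full control effect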)
Outline: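 Biotinylated GST-cJun(1-79) served as substrate for JNK3 in HepG2 lysates stimulated with IL-1beta and TNF-alpha. ATP was 10 uM final, pH 7.6. Ser73 phosphorylation was quantified by AlphaScreen (680 nm excitation).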

[4] = biological target: Ubiquitin carboxyl-terminal hydrolase 1 (Homo sapiens) (UniProt O94782); experiment: Inhibitors of USP1/UAF1: Pilot qHTS (AID 504865);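 further: rhodamine fluorescence freed from ubiquitin-rhodamine substrate followed over time; top concentration of the series differs between compounds; on the % scale 0 is the no-effect control and ±100 the full control effect; nearly all actives have a fitted effect of over 35% in size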
Ubiquitin carboxyl-terminal hydrolase 1 (Homo sapiens), sequence (O94782 whole entry, looked up): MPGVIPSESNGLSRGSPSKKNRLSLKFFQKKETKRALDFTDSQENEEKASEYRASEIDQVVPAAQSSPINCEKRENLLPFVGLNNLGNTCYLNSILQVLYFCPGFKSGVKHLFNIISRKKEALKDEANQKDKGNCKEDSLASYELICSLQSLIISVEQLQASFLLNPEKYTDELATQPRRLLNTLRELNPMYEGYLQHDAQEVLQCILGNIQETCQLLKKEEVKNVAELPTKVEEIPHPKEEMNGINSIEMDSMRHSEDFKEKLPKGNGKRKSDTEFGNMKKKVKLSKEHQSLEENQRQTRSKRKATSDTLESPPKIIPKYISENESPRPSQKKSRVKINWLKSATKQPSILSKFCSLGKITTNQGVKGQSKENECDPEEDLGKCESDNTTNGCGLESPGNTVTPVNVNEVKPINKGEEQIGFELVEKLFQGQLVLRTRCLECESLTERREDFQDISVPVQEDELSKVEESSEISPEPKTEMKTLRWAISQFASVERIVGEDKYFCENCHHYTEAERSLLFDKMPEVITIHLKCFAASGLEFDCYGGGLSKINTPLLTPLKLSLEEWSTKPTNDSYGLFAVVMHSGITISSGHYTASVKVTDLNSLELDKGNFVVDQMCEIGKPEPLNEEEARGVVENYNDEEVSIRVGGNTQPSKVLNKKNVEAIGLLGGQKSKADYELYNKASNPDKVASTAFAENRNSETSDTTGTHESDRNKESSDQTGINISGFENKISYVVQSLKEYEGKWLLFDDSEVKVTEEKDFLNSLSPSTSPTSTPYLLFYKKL
Outline: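 USP1/UAF1 complex at 1 nM preincubated 15 min at room temperature with compound, then Ub-Rho substrate added at 150 nM final. Fluorescence (480/540 nm) read kinetically in 50 mM HEPES pH 7.8, 0.5 mM EDTA, 1 mM TCEP, 0.1 mg/ml BSA, 0.01% Tween-20.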

[5] = Viability counterscreen for antagonist of constitutive androstane receptor (CAR) against the NCATS DSHEA and TCM libraries (AID 1794837);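 further: compound exposure lasted 24 h before viability reading; 0% is about no effect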
Outline: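 HepG2-CYP2B6-hCAR cells, 2,500/well, were exposed 24 hr at 37C to substances together with 48 uM CITCO (final). Viability was read as CellTiter-Fluor fluorescence (Ex/Em 405/540 nm) after 1 hr.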

[6] = Viability counterscreen for agonist of constitutive androstane receptor (CAR) against the NCATS DSHEA and TCM libraries (AID 1794838);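 further: HepG2 cells with CYP2B6 reporter and hCAR plus 0.75 µM PK11195 antagonist; 0% is about no effect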
Outline: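 HepG2-CYP2B6-hCAR cells (2,500/well) treated 24 h at 37C with compounds plus 0.75 uM PK11195; viability read by CellTiter-Fluor fluorescence, Ex/Em 405/540 nm.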

[7] = biological target: Nuclear receptor subfamily 1 group I member 3 (Homo sapiens) (UniProt Q14994); experiment: Primary qHTS for agonist of constitutive androstane receptor (CAR) against the NCATS DSHEA and TCM libraries (AID 1794839);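 further: HepG2 cells expressing human CAR with a CYP2B6 reporter plus PK11195 antagonist; 0% is about no effect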
Nuclear receptor subfamily 1 group I member 3 (Homo sapiens), sequence (Q14994 whole entry, looked up): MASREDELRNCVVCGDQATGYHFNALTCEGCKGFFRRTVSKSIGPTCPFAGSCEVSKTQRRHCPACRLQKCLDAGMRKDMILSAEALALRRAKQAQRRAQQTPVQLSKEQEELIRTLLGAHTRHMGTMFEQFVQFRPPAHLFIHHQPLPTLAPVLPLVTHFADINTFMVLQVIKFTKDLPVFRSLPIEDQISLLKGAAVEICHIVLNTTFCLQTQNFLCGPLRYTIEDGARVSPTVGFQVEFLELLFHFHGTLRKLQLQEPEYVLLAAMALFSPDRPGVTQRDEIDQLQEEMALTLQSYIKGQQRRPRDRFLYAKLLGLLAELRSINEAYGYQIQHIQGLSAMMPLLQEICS
Outline: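 HepG2-CYP2B6-hCAR cells, 2,500/well, attached 5 h, then dosed with 0.75 µM PK11195 (final) for 24 h at 37 °C. Luciferase luminescence read (ONE-Glo); CellTiter-Fluor viability (Ex/Em 405/540 nm) in same wells; CITCO positive control.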

[8] = HepG2 viability counterscreen (readout 2: ATP content) against the NCATS DSHEA and TCM libraries (AID 1794840); further: 0% is about no effect
Outline: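 HepG2 cells, 1,000/well, attached ~4 h, then exposed ~24 h at 37C to substances. Protease activity read by fluorescence of 25 uM GF-AFC (Ex/Em 380/510 nm) after 30 min; ATP then by CellTiter-Glo luminescence.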

[9] = biological target: Cytochrome P450 3A4 (Homo sapiens) (UniProt P08684); experiment: qHTS for inhibitors of CYP3A4 against the NCATS DSHEA and TCM libraries (AID 1919971); further: potency means the concentration at half of the fitted maximal effect;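 on activity change, negative = inhibition: on the % scale 0 is the no-effect control and ±100 the full control effect; inhibition lowers luminescence from luciferin made by CYP3A4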
Cytochrome P450 3A4 (Homo sapiens), sequence (P08684 whole entry, looked up): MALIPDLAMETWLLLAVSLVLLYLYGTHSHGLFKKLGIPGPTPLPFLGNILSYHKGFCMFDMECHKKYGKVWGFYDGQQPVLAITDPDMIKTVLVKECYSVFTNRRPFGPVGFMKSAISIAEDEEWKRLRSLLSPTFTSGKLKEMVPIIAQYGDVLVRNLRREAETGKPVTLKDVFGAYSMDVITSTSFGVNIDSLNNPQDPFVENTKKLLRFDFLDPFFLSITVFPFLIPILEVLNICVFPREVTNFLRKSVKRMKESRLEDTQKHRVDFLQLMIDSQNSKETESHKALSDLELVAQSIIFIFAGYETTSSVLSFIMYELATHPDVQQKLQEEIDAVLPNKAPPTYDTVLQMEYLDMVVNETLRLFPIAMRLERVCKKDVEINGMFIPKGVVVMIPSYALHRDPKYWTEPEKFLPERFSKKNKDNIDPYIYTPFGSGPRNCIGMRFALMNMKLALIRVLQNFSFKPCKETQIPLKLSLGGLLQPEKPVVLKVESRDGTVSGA
Outline: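 Substances were tested against enzyme with a pro-luciferin substrate; minus-enzyme wells served as background. After NADPH-initiated oxidation (30-45 min, RT), light was generated with P450-Glo reagent.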

[10] = biological target: Cytochrome P450 2D6 (Homo sapiens) (UniProt P10635); experiment: qHTS for inhibitors of CYP2D6 against the NCATS DSHEA and TCM libraries (AID 1919972); further: on the % scale 0 is the no-effect control and ±100 the full control effect
Cytochrome P450 2D6 (Homo sapiens), sequence (P10635 whole entry, looked up): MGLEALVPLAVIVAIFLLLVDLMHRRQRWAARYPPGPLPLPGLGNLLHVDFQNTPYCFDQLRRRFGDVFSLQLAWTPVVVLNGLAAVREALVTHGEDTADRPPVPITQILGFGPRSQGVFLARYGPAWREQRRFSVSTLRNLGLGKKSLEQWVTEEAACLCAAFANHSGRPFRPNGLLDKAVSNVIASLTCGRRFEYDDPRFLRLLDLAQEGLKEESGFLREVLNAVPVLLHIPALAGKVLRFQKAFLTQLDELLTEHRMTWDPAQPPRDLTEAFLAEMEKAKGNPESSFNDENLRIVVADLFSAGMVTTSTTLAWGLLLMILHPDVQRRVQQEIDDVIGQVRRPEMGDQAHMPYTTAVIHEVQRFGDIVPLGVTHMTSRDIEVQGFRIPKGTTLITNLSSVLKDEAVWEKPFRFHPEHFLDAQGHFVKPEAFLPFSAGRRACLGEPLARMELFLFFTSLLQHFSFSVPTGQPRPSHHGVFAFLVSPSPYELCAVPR
Outline: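 qHTS, concentration–response format with most substances from 19.5 nM. CYP2D6 + pro-luciferin substrate, 15 min with compound, then 1x NADPH regen, 30–45 min RT dark. Glo detection 30 min, luminescence. Quinidine control.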

[11] = KB-3-1 P-gp reporter qHTS against the NCATS DSHEA and TCM libraries (AID 1919975); further: 0% is about no effect
Outline: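 Parental KB-3-1 cells, 500 cells/well, in DMEM with 10% FBS, exposed 72 h at 37 C to compounds in concentration-response. Viability read by CellTiter-Glo luminescence after 30 min at room temperature.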

[12] = biological target: Cytochrome P450 1A2 (Homo sapiens) (UniProt P05177); experiment: qHTS for inhibitors of CYPIA2 against the NCATS DSHEA and TCM libraries (AID 1919976); further: on the % scale 0 is the no-effect control and ±100 the full control effect
Cytochrome P450 1A2 (Homo sapiens), sequence (P05177 whole entry, looked up): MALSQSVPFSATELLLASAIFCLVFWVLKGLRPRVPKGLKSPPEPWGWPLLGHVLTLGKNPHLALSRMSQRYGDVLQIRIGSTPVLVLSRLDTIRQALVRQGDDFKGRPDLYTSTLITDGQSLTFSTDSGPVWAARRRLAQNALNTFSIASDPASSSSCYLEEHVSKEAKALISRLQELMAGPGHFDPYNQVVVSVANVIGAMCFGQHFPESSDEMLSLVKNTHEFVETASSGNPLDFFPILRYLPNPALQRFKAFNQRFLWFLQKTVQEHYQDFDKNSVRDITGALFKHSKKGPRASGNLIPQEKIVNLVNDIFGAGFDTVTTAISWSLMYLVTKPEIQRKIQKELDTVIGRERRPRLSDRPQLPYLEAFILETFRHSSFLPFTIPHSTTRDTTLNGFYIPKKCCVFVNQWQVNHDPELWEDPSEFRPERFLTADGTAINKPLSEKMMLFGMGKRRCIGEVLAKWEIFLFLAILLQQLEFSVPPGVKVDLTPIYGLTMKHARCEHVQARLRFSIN
Outline: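 Luminescence read-out: pro-luciferin converted to D-luciferin by CYP1A2, detected with P450-Glo reagent after 30 min RT. Enzyme plus substrate got compounds for 15 min RT; NADPH regeneration solution (final 1x) started a 30-45 min reaction, light-protected.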

[13] = qHTS Counterscreen for compound interference against the NCATS DSHEA and TCM libraries (AID 1919978); conditions: firefly luciferase detection reagent interference, luminescence;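 further: compounds preincubated with 1 µM D-luciferin or buffer before detection reagent; % of control where 0% means no effect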
Outline: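 Firefly luciferase detection reagent was added after compounds (19.5 nM–39.8 uM final) had been incubated 15 min at room temperature with 1 uM D-luciferin or with 100 mM phosphate buffer alone. Luminescence was read after 30 min at room temperature.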

[14] = Dual reporter qHTS for agonist of Pregnane X Receptor (hPXR) against the NCATS DSHEA and TCM libraries: Fluorescence readout (AID 1920058); further: 0% is about no effect
Outline: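 Fluorescence read-out for cell viability: CellTiter-Fluor, 1 h at 37 °C, Ex/Em 405/540 nm. This followed ~24 h treatment of hPXR-Luc HepG2 cells with substances in agonist mode.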

[15] = biological target: Nuclear receptor subfamily 1 group I member 2 (Homo sapiens) (UniProt O75469); experiment: Dual reporter qHTS for agonist of Pregnane X Receptor (hPXR) against the NCATS DSHEA and TCM libraries: Luminescence readout (AID 1920059); further: 0% is about no effect
Nuclear receptor subfamily 1 group I member 2 (Homo sapiens), sequence (O75469 whole entry, looked up): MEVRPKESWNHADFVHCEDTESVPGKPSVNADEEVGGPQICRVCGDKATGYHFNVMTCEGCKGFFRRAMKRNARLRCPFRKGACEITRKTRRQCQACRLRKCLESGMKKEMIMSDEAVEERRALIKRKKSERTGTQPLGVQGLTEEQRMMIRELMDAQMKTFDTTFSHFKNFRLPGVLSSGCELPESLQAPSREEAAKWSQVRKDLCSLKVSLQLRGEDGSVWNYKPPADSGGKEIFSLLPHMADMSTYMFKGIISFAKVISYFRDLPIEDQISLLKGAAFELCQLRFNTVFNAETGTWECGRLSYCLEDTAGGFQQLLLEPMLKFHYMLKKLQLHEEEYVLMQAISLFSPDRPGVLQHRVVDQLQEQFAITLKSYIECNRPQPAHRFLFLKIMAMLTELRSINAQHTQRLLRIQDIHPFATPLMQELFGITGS
Outline: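 hPXR-LucHepG2 cells in phenol red-free DMEM with 5% charcoal-stripped FBS, 2000 cells/well, attached 5 h, then exposed 24 h at 37C to compounds; rifampicin as positive agonist control (2.8 nM–92 uM). Luciferase luminescence read.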

[16] = biological target: Nuclear receptor subfamily 1 group I member 2 (Homo sapiens) (UniProt O75469); experiment: Dual reporter qHTS for antagonist of Pregnane X Receptor (hPXR) against the NCATS DSHEA and TCM libraries: Luminescence Readout (AID 1920060);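 further: HepG2 cells carrying hPXR luciferase reporter stimulated with rifampicin at 2 µM; 0% is about no effect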
Outline: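 In antagonist mode, 2 uM rifampicin was added to hPXR-Luc HepG2 cells alongside test substances, incubated 24 h at 37 C; luminescence gave reporter activity, and CellTiter-Fluor fluorescence (405/540 nm) gave viability.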

[17] = biological target: Lysosomal acid glucosylceramidase (Homo sapiens) (UniProt P04062); experiment: Glucocerebrosidase-p2 (AID 348; in the data active means potency below about 10 µM; further: potency means the concentration at half of the fitted maximal effect); conditions: purified GBA, blue fluorogenic substrate, 40 min
Lysosomal acid glucosylceramidase (Homo sapiens), sequence (P04062 whole entry, looked up): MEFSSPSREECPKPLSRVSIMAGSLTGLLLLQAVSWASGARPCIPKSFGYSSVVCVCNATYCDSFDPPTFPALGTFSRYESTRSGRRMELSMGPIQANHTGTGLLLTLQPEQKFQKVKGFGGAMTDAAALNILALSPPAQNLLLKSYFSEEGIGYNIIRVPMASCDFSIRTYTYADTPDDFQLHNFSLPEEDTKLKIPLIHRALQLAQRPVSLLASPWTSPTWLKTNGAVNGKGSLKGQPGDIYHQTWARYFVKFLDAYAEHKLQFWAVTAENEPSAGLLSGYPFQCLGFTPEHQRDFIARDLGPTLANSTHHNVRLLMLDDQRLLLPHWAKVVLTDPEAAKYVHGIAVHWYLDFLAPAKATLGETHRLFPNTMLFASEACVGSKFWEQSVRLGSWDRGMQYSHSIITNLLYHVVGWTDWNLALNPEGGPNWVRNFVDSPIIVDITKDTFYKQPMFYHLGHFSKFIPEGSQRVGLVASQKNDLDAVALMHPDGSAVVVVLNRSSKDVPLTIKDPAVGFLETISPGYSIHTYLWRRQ
Outline: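 Normal human glucocerebrosidase (0.2 nM) with blue fluorogenic substrate (80 uM final) in citrate/phosphate pH 5.9 with 10mM sodium taurocholate, 0.01% tween-20; 40 min RT, NaOH/glycine stop; fluorescence Ex 365/Em 440; AC50 from a titration from 0.6 nM upwards.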

[18] = biological target: Glucocorticoid receptor (Homo sapiens) (UniProt P04150); experiment: GR-EFC Redistribution (AID 451; calls by dose curve; further: potency means the concentration at half of the fitted maximal effect); conditions: CHO-K1 GR-EFC translocation, beta-gal luminescence, 2 h
Outline: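 CHO-K1 cells stably expressing nuclear-localized β-gal enzyme acceptor and GR fused C-terminally to the enzyme donor fragment; ligand-driven nuclear translocation restores β-gal by complementation. Compounds titrated up to 46 uM final, 2 h at 37 °C; luminescence read.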

[19] = biological target: Cytochrome P450 1A2 (Homo sapiens) (UniProt P05177); experiment: p450-cyp1a2 (AID 410; calls by dose curve; further: potency means the concentration at half of the fitted maximal effect)
Outline: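 20nM CYP1A2, 100uM Luciferin-ME (=Km), 100mM KPO4; cpd 10 min RT; +NADPH regen, 60 min RT; stop/detect 20 min; luminescence. Normalized to furafylline 57 uM = full inhibition.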

[20] = NFAT Signaling Pathway (AID 444; active means well fitted curve in either direction with a large enough effect, not every such curve was filed as active); conditions: Jurkat NFAT-bla M1, carbachol, beta-lactamase ratio, 5 h; at 7.69 µM (top of the series) unless noted
Outline: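 Jurkat cells carrying an NFAT-driven β-lactamase reporter and co-transfected muscarinic M1 receptor were treated with compound plus carbachol (1 uM final, an EC50 level) for 5 h at 37 °C. CCF4 loading followed for 1 h at RT; 460/530 nm ratio gave %activity.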

COc1ccc2[nH]cc(CCNc3ncncc3-c3cccc(C#N)c3)c2c1
inactive: outcome [1] | Potency [2] > 46 µM | Potency [3] | Potency [4]

CC/C=C\C/C=C\C/C=C\C/C=C\CCCCC(=O)O
inactive: viability change, negative = cytotoxic [5] -11.8% [at 5 µM] | activity change, negative = cytotoxicity [6] -13.9% [at 5 µM] | activation [7] -23.1% [at 5 µM] | activity change, negative = cytotoxic [8] -8.49% [at 3.42 µM] | activity change, negative = inhibition [9] 5.33% [at 4.27 µM] | activity change, negative = inhibition [10] -5.86% [at 4.27 µM] | activity change, negative = inhibition [11] -9.13% [at 3.26 µM] | activity change, negative = inhibition [12] 16.4% [at 4.62 µM] | max response [13] -1.09% | activation [14] -3.85% [at 5 µM] | activation [15] -9.78% [at 5 µM] | activity change, negative = inhibition [16] -24.2% [at 5 µM]

COc1cccc(Nc2ncc3nc(-c4cccs4)c(=O)n(C[C@H]4CCCO4)c3n2)c1
inactive: Potency [17] > 11.4 µM | outcome [1] | Potency [2] > 9.22 µM | Potency [18] > 46 µM | Potency [3]

COc1ccc2[nH]cc(CCNc3ncncc3-c3ccc4c(c3)OCO4)c2c1
inactive: Potency [17] > 11.4 µM | outcome [1] | Potency [2] > 46 µM | Potency [18] > 46 µM | Potency [3] | Potency [4]

C=CC(C)(CCC=C(C)C)OC(C)=O (stereo unspecified)
inactive: outcome [5] | outcome [6] | Potency [7] | outcome [8] | Potency [9] | Potency [10] | outcome [11] | Potency [12] | max response [13] -0.984% | outcome [14] | Potency [15] | outcome [16]

COCCn1c(=O)c(-c2cccs2)nc2cnc(N3CCNCC3)nc21
active: Potency [19] 3.98 µM
inactive: Potency [17] > 11.4 µM | Potency [18] > 46 µM | Potency [3] | Potency [4]

CN(CC(=O)O)C(=N)N
inactive: outcome [5] | outcome [6] | Potency [7] | outcome [8] | Potency [9] | Potency [10] | outcome [11] | Potency [12] | max response [13] -1.47% | outcome [14] | Potency [15] | outcome [16]

Cc1cccc(CNc2ncncc2-c2ccccc2CN(C)C)c1
inactive: Potency [17] > 11.4 µM | Potency [2] > 46 µM | Potency [18] > 46 µM | Potency [3] | Potency [4]

CC(=O)OC1CC2CCC1(C)C2(C)C (stereo unspecified)
inactive: Potency [4] | outcome [5] | outcome [6] | Potency [7] | outcome [8] | Potency [9] | Potency [10] | outcome [11] | Potency [12] | max response [13] 3.9% | outcome [14] | Potency [15] | outcome [16]

COc1ccccc1CNc1ncnc2ccc(-c3cccc(NS(C)(=O)=O)c3)cc12
inactive: Potency [17] > 11.4 µM | activity change, negative = inhibition [20] 24.7% | outcome [1] | Potency [18] > 46 µM | Potency [3] | Potency [4]
active: Potency [19] 3.98 µM

CCCCCC/C=C\CCCCCCCC(=O)O
inactive: outcome [5] | outcome [6] | Potency [7] | outcome [8] | Potency [9] | Potency [10] | outcome [11] | max response [13] 0.217% | outcome [14] | Potency [15] | outcome [16]

COc1cccc(-c2nc(NCCN3CCOCC3)c3ccccc3n2)c1
inactive: Potency [17] > 11.4 µM | activity change, negative = inhibition [20] -2.08% | outcome [1] | Potency [18] > 46 µM | Potency [3] | Potency [4]

CN(C)C(=O)c1ccc(-c2cc(NCc3ccccc3)ncn2)cc1
active: Potency [19] 12.6 µM
inactive: Potency [17] > 11.4 µM | activity change, negative = inhibition [20] 27.8% | outcome [1] | Potency [2] > 46 µM | Potency [18] > 46 µM | Potency [3] | Potency [4]

CC1=CCC(=C(C)C)CC1
active: Potency [9] 39.8 µM
inactive: outcome [5] | outcome [6] | Potency [7] | outcome [8] | Potency [10] | outcome [11] | Potency [12] | max response [13] 2.83% | outcome [14] | Potency [15] | outcome [16]

Cn1cc(-c2nc3cnc(N4CCNCC4)nc3n(CCc3ccccc3)c2=O)c2ccccc21
inactive: Potency [17] > 11.4 µM | Potency [2] > 9.22 µM
active: Potency [19] 15.8 µM | activity change, negative = inhibition [20] 91.4% [activator]

CCCCCCCCCCCCCCCCCCCCCC(=O)O
inactive: outcome [5] | outcome [6] | Potency [7] | outcome [8] | Potency [9] | Potency [10] | outcome [11] | Potency [12] | max response [13] 3.78% | outcome [14] | Potency [15] | outcome [16]

CC1=CCC(O)(C(C)C)CC1 (stereo unspecified)
inactive: outcome [5] | outcome [6] | Potency [7] | outcome [8] | Potency [9] | Potency [10] | outcome [11] | Potency [12] | max response [13] 1.58% | outcome [14] | Potency [15] | outcome [16]
